# Rows were chosen to be rich in hits. Some 3.6% of all compounds tested hit in one or more screens of this group.
# Autofluor counter – counter-screen for toxin protease inhibitors: compound fluorescence; compound autofluorescence counterscreen, microsphere flow cytometry; stronger effect = higher value; fluorescence intensity (concentration not given with the values); 3.1% of 360,000 active; in the data active = fluorescence intensity above about 16000; inconclusive = no clear call, values can overlap the other calls
# BJeLR viability – MLPCN primary cell-based screen for lethality selective to Ras in HRASV12 cells; BJeLR (HRASV12) viability, CellTiter-Glo ATP luminescence, 48 h; inhibition, % (test concentration not listed); 0.17% of 300,000 active; in the data active = inhibition above about 50%; inconclusive = no clear call, values can overlap the other calls
# BoNT F protease – BoNT/F light chain protease inhibitors, primary screen, biochemical, flow cytometry, MLPCN library; inhibition, % at 10 µM; 0.22% of 360,000 active; AID 588497, 2011; Botulinum neurotoxin type F light chain protease (Clostridium botulinum); Multiplex microsphere protease cleavage assay; in the data active = inhibition above about 35%, passing the limit was not always enough; inconclusive = no clear call, values can overlap the other calls
# SARS 3CLpro inh – SARS-CoV 3CLpro protease inhibitors, primary screen, biochemical, quenched FRET; Replicase polyprotein 1ab (Severe acute respiratory syndrome coronavirus), P0C6X7; recombinant SARS-CoV 3CLpro, quenched FRET peptide cleavage; inhibition, % at 6 µM; 0.14% of 290,000 active; AID 1706, 2009; in the data active = inhibition above about 12%
# BoNT A protease – BoNT/A light chain protease inhibitors, primary screen, biochemical, flow cytometry, MLPCN library | Botulinum neurotoxin type A light chain protease (Clostridium botulinum A str. ATCC 3502) | multiplex microsphere protease substrate cleavage | inhibition, % at 10 µM | 0.17% of 360,000 active | AID 588499, 2011
# Anthrax LF prot – Bacillus anthracis LF protease inhibitors, primary screen, biochemical, multiplex microsphere, MLPCN library. Lethal factor (Bacillus anthracis), P15917. multiplex microsphere protease cleavage assay. AID 588501, 2011. 0.12% of 360,000 active. inhibition, % at 10 µM
# Numbers stand for hits; – = inactive; ? = inconclusive; · = no result shown; ! = not confirmed by another sample. Rule as the data show it, unless noted: active = inhibition above about 30%; inconclusive = no clear call, values can overlap the other calls; inactive = below that.
SMILES,Autofluor counter,BJeLR viability,BoNT F protease,SARS 3CLpro inh,BoNT A protease,Anthrax LF prot
O=C(Nc1ccc2c(c1)OCCO2)C1c2ccccc2OCC(=O)N1CCc1ccccc1 (configuration not stated),–,·,–,·,–,–
Clc1ccccc1OCCCCN1CCCC1,20741,–,–,–,–,–
c1csc(-c2ncc3ccccn23)c1,–,–,–,–,–,–
Cc1cc(NC(=O)C23CCC(C)(c4nc5cc(Cl)c(Cl)cc5nc42)C3(C)C)no1 (configuration not stated),·,·,·,–,·,·
N#CC1=C(N)OC2=C(C(=O)CCC2)C1Cc1ccccc1 (configuration not stated),–,–,–,–,–,–
CN1C(=O)C(=Cc2ccc(N3CCCCC3)o2)C(=O)N(C)C1=S,–,–,100,–,–,–
Cn1c(C(=O)NCc2cccnc2)cc2sc(Cl)cc21,20564,–,–,–,–,–
COc1cccc(OCC(=O)N(Cc2nc(-c3ccc(Cl)cc3)no2)C(C)C)c1,–,–,–,–,–,–
Cc1ccc(Nc2c([N+](=O)[O-])cc(C(=O)N3CC(=O)Nc4ccccc43)cc2[N+](=O)[O-])c(C)c1,–,–,–,–,–,–
CCc1ccccc1NC(=O)CN(C)C(=O)c1cc(C2CC2)nc2c1cnn2C(C)C,–,·,–,·,–,–
CCCOc1cc(N(CC)CC)ccc1/C=C(/C#N)c1nc2ccc(C)cc2[nH]1,23823,–,44.7,–,–,–
COCCNCCCCOc1c(Cl)cc(C)cc1Br,20464,–,–,–,–,–
Cc1cc(C)cc(OCC(=O)Nc2nonc2NC(=O)COc2cc(C)cc(C)c2)c1,18944,–,–,–,?,–
Cc1nn(-c2ccccc2)c(C)c1/C=N/NC(=O)c1ccccc1O,–,–,88.4,–,–,–
COc1ccc(S(N)(=O)=O)cc1C(=O)NNC(=O)CN(C)S(=O)(=O)c1ccc(Cl)cc1,–,·,–,·,–,–
CCc1c(C)sc(NC(=O)c2cc(-c3ccco3)on2)c1C#N,23332,–,–,–,–,–
CSc1ccccc1C(=O)NCC(c1ccco1)N(C)C (configuration not stated),–,–,–,–,–,–
COc1ccccc1-n1c(SCC(=O)Nc2ccc(NC(C)=O)cc2)nc2c([nH]c3ccccc32)c1=O,–,–,–,–,–,–
O=C(Nc1ccnn1C1CCN(C(=O)c2cccc(Cl)c2)CC1)C1CC1,–,–,–,–,–,–
Cn1c(=O)c2c(nc(CN3CCN(C(=O)c4ccco4)CC3)n2Cc2ccc(Cl)cc2)n(C)c1=O,18363,–,–,–,–,–
NCCc1c[nH]c2ccccc12,–,·,–,–,–,–
COc1cccc(OC)c1C(=O)N1CCOCC1,22982,–,–,–,?,–
CCc1nc(SCc2nc3ccccc3[nH]2)c2oc3ccccc3c2n1,17511,–,–,–,–,–
O=C(Cc1csc(N2CCOCC2)n1)N/N=C/c1cccc(O)c1,–,–,–,–,–,–
Cc1ccc(NS(=O)(=O)c2c(C)[nH]c(C)c2C(=O)N2CCCCC2)cc1Cl,–,–,–,–,–,–
SMILES,Autofluor counter,BJeLR viability,BoNT F protease,SARS 3CLpro inh,BoNT A protease,Anthrax LF prot
O=[N+]([O-])c1ccccc1S(=O)(=O)c1ccccc1[N+](=O)[O-],–,–,–,–,–,–
Cc1ccc2cc(C#N)c(N3CCCN(C(=O)C4CCCO4)CC3)nc2c1C (configuration not stated),16171,–,–,–,–,–
CC(=O)N1CCN(c2ccc(S(=O)(=O)N3CCCCC3)cn2)CC1,18018,–,–,–,–,–
COC(=O)c1ccc2c(=O)[nH]c(CN3c4ccccc4CC3C)nc2c1 (configuration not stated),19519,–,–,–,?,–
S=C(NCCc1ccccc1)Nc1ccc(N2CCCCC2)cc1,–,–,–,–,–,–
C=CCNC(=O)NC(=O)COC(=O)/C(C#N)=C/c1ccc(OC)cc1,–,–,–,–,–,–
Nc1nnc(-c2ccc(F)cc2)s1,–,–,–,–,–,–
CSc1ccc(S(=O)(=O)NCc2ccc(C)cc2)cc1,23510,–,–,–,–,–
C=CCC1CCCC(=O)N2CC[C@H](O)C12 (some centres not stated),–,–,–,–,–,–
CC1=CC(=C2C(=O)c3ccccc3C2=O)C=C(C)N1C,–,–,–,–,–,–
CCC(=O)N(CCC1(C(C)C)CCOC(C)(C)C1)Cc1ccco1 (configuration not stated),–,–,–,–,–,–
CC(C)N(CCNC(=O)C1CCCN(c2ncnc3c2nc2n3CCCCC2)C1)Cc1ccccc1 (configuration not stated),–,–,–,–,–,–
Nn1c(SCC(=O)Nc2ccc(F)cc2)nnc1C1CCCCC1,21577,–,–,–,?,–
O=C(NC(=S)Nc1cccc(O)c1)C12CC3CC(CC(C3)C1)C2,–,·,–,·,–,–
O=C(NC1CCCC1)C(c1ccccn1)N(C(=O)c1csnn1)C1CC1 (configuration not stated),16748,–,–,–,–,–
COC1C(CO)OC(n2c3c(Cl)cccc3c3c4c(c5c6cccc(Cl)c6[nH]c5c32)C(=O)NC4=O)C(O)C1O (configuration not stated),–,·,–,·,–,–
COc1ccc(-c2cc3ccccc3cn2)cc1,–,·,–,·,–,–
COc1ccc(-c2cc3c(c4c2ccn4C)C2CCC3O2)cc1OC (configuration not stated),–,·,–,·,–,–
CC1CC(=O)NN=C1c1ccc(N(C)C)c([N+](=O)[O-])c1 (configuration not stated),18577,–,–,–,–,–
CN1/C(=C\C(=S)NC(=O)c2ccccc2Cl)C(C)(C)c2ccccc21,–,–,–,–,38.3,–
O=C(NCCc1ccc(Cl)cc1)c1cnc2n(c1=O)CCS2,–,–,–,·,–,–
CC(C)Oc1cccc(C(=O)C2CCCN(C(=O)c3ccc4c(c3)OCO4)C2)c1 (configuration not stated),–,–,–,–,–,–
CCOc1cc(CNCc2ccncc2)cc(Br)c1OCc1ccc(F)cc1,20403,–,–,–,–,–
CCOC(=O)CC(NC(=O)c1cccc2c1C(=O)N(Cc1cccnc1)C2)c1ccc(OCC)c(OC)c1 (configuration not stated),–,–,–,–,–,–
CCC(Sc1ncccc1C(=O)OC(C)C)C(=O)N1CCOCC1 (configuration not stated),22945,–,–,–,?,–
COc1cccc(NC(=O)CSc2nnc(-c3cc(C)[nH]n3)n2N)c1,–,–,–,–,–,–
O=C(NCc1ccco1)C(=O)NCC1OCCN1C(=O)c1ccc(Cl)cc1 (configuration not stated),–,–,–,–,–,–
CCOC(=O)C1CCCN(CCCc2ccccc2)C1 (configuration not stated),23848!,–,–,–,–,–
